Experimental data reported in PubChem BioAssay AID1851 (National Center for Advancing Translational Sciences (NCATS), 2009).
Hit rate of the full screen: of about 16,000 compounds, about 5,100 (32%) were called active. About 25% were inconclusive and are not listed. Some of the results follow. A number with no mark means an inactive call. Calls follow the shape of the dose curve; as a rule, active = well fitted curve in the direction sought with a large enough effect; inconclusive = small, poorly fitted or top-dose-only effect, or effect the other way; inactive = no such curve, though single readings can be large or run the other way.

Each compound was assayed against Cytochrome P450 3A4 (Homo sapiens) (UniProt P08684) (assay: Cytochrome panel assay with activity outcomes). Conditions: recombinant CYP, pro-luciferin dealkylation, luminescence, p450-cyp3a4; series mostly up to 57.1 µM; activity, negative = inhibition: at the top concentration.
% is scaled to controls: 0 for no effect and ±100 for the full control effect.

Cytochrome P450 3A4 (Homo sapiens), sequence (P08684 whole entry, looked up): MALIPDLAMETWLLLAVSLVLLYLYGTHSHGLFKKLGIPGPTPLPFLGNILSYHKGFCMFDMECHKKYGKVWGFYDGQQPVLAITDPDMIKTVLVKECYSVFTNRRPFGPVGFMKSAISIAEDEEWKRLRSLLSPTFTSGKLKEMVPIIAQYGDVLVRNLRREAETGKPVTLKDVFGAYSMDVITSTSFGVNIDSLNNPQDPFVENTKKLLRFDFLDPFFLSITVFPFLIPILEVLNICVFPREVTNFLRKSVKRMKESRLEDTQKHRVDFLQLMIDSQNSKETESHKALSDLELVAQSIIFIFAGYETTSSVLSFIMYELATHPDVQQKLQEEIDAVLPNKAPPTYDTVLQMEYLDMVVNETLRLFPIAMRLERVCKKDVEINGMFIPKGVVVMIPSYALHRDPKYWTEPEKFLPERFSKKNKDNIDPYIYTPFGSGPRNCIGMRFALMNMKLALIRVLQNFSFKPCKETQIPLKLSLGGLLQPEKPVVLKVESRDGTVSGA

SMILES | activity, negative = inhibition | AC50
O=c1c(-c2cccs2)nc2cncnc2n1Cc1ccc(F)cc1 |  | 12.6 µM (active)
CCCNC(=O)OC[C@@H]1O[C@H](CCO/N=C(\C)CCN2CCc3nc(CC)c(CC)cc3C2)C=C[C@@H]1Oc1ccc(OC)cc1 |  | 3.98 µM (active)
COc1ccccc1-c1nccc(NC2CCNCC2)n1 | -8.5% | 
Cc1nc(NC(=O)c2ccco2)sc1-c1csc(Nc2ccc(Cl)cc2Cl)n1 |  | 5.01 µM (active)
COC(=O)C1=C(C)NC(C)=C(C(=O)OCCSc2ccccc2)[C@@H]1C |  | 10 µM (active)
Cn1c(=O)c2c(ncn2CCO)n(C)c1=O | -5.85% [at 25.6 µM] | 
O=C(COc1ccc([N+](=O)[O-])cc1)Nc1ccc(C(=O)NCc2cccnc2)cc1 |  | 12.6 µM (active)
COc1ccc(C(=O)Nc2cc(Cl)ccc2OC(=O)c2ccc(OC)cc2)cc1 |  | 22.4 µM (active)
CCCCN1C(=O)C(NC(=O)CC(C)C)(C(F)(F)F)C2=C1CC(C)(C)CC2=O (centres undefined) | -16% [at 2.29 µM] | 
CO[C@H]1COC(=O)CCC[C@@H](C)[C@H](OC)COC(=O)[C@@H](C)NC(=O)C/C=C\[C@@H]1C | -24.2% [at 11.4 µM] | 
CN(C)CCNc1ccccn1 | -5.4% [at 11.4 µM] | 
O=C(c1cnccn1)N1CCC2(CC1)CN(Cc1nccs1)C2 | 3.93% | 
Nc1ccccc1S(N)(=O)=O |  | inactive
CC(C)(C)c1nc(SCC(=O)Nc2ccc3c(c2)OCCO3)c2ccccc2n1 |  | 7.08 µM (active)
CCOC(=O)CCN1C(=O)[C@H]2[C@H]3[C@H](O)[C@H](O)C/C(=N/OCC(C)C)[C@H]3CC[C@@H]2C1=O | -22.9% [at 11.4 µM] | 
COc1cc(C2C(C(=O)OCCC#N)=C(C)NC3=C2S(=O)(=O)c2ccccc23)cc(OC)c1OC (centres undefined) |  | 5.01 µM (active)
O=C(NNc1nc2ccccc2s1)c1ccccc1F |  | inactive
COc1ccc2[nH]cc(CCNc3nc(-c4ccc(N(C)C)cc4)nc4ccccc34)c2c1 |  | 2.51 µM (active)
COc1cnc(-c2ccccn2)nc1Sc1c(Cl)cccc1Cl | -4.39% | 
O=C(CCCCCn1c(=S)[nH]c2cc3c(cc2c1=O)OCO3)N1CCN(C2CCCCC2)CC1 |  | 1.12 µM (active)
Cc1csc(NC(=O)CCNS(=O)(=O)c2ccc3c(c2)c(=O)n(C)c(=O)n3C)n1 |  | 7.94 µM (active)
Cc1ccc(S(=O)(=O)N=Nc2c(O)[nH]c3cc(O)c(C(=O)O)cc23)cc1 | -1.68% [at 11.4 µM] | 

SMILES | activity, negative = inhibition | AC50
COc1ccc(CC(NC(C)=O)C(=O)NC2CCN(C(=O)Nc3ccc(Cl)cc3)CC2)cc1OC (centres undefined) | -6.41% [at 2.29 µM] | 
CCc1ccccc1NC(=O)C(C)n1nc([N+](=O)[O-])c(Br)c1C (centres undefined) |  | 25.1 µM (active)
CNc1oc(C)nc1S(=O)(=O)c1ccc(C)cc1 | -16.1% | 
COc1ccc(CN(CCC#N)C(=S)NC(=O)c2ccccc2)cc1 |  | 14.1 µM (active)
COc1ccccc1CN1CCC2(CC1)CCN(S(C)(=O)=O)CC2 | -21.7% | 
Cc1ccc(OCC(=O)NNC(=O)c2cc3ccccc3o2)cc1 | -23.5% | 
CCCC(O)(CCC)C(=O)NN1CCCCC1 | -18.6% | 
NS(=O)(=O)c1ccc(N=Nc2ccc(O)c(C(=O)O)c2)cc1 | -11.8% [at 11.4 µM] | 
CCN(CC)c1ccc2c(c1)OC(N)=C(C#N)C2c1cccnc1 (centres undefined) |  | 0.891 µM (active)
CC(C)OC(=O)/C(=C\C=C\c1ccccc1)NC(=O)c1ccccc1 | 14.2% | 
CC(=O)N1CCC2(CC1)CN(Cc1ccccc1)C2 | -12.4% | 
COc1cccc(C2=NOC(C(=O)Nc3ccc(OC)c(OC)c3)C2)c1 (centres undefined) |  | 6.31 µM (active)
CCCc1nnc(SCC(=O)N2CCCCC2)n1CC1CCCO1 (centres undefined) |  | 15.8 µM (active)
O=C1c2cccnc2C(=O)N1Cc1ccc(F)cc1 | 7.01% | 
CC(Cc1ccccc1)NC(=O)CSc1nc2nc3c(cc2c(=O)n1-c1ccccc1)COC(C)(C)C3 (centres undefined) |  | 7.94 µM (active)
CCNC(=O)COC(=O)c1cc(-c2ccc(OC)cc2)nc2ccccc12 |  | 14.1 µM (active)
Cn1nc(-c2ccccc2)c(C(=O)Nc2ccc(Cl)cc2)c1Cl | -29.6% | 
COc1ccc(-c2nc3cnc(Nc4ccccc4)nc3n(CCC#N)c2=O)cc1 | -23.2% | 
CC(C)OC(=O)c1cccc(C(=O)Oc2ccc(Br)cc2)n1 | 3% | 
O=C(NCC1CCCO1)/C(=C\c1ccco1)NC(=O)c1ccccc1 (centres undefined) | -22.7% | 
Fc1ccc2nc3[nH]c4ccccc4c3nc2c1 |  | 14.1 µM (active)
Oc1ccc(/C=N/NC(=S)NCc2ccco2)cc1 | -2.66% [at 2.29 µM] | 

SMILES | activity, negative = inhibition | AC50
COc1ccc2[nH]cc(CCNc3nc(-c4ccc(C(=O)N(C)C)cc4)nc4ccccc34)c2c1 |  | 2.51 µM (active)
COc1ccc(OC)c(C2C3=C(COC3=O)Nc3cc4c(cc32)OCO4)c1 (centres undefined) |  | 7.08 µM (active)
COc1ccc2oc(=O)c(C(=O)Oc3ccc(NC(C)=O)cc3)cc2c1 | -13.8% | 
CCOC(=O)CSc1n[nH]c(NC(=O)c2cccc(C(F)(F)F)c2)n1 | -5.41% | 
O=C(NCc1ccccc1)C(c1cccs1)N(Cc1cccs1)C(=O)c1cnccn1 (centres undefined) |  | 0.891 µM (active)
COc1ccc(S(=O)(=O)Nc2cccc(Cl)c2)cc1OC |  | 6.31 µM (active)
O=C(NC1CCCCC1)C(c1ccccc1)N1CCOCC1 (centres undefined) |  | 11.2 µM (active)
CCCCC(=O)N/N=C(\C)CC(=O)Nc1cc(Cl)ccc1OC |  | 4.47 µM (active)
CO[C@]1(NC(=O)Cc2cccs2)C(=O)N2C(C(=O)O)=C(COC(N)=O)CS[C@H]21 | -15.5% [at 25.6 µM] | 
Cc1ccc(S(=O)(=O)N[C@H](C(=O)O)C(C)C)cc1 | -11.9% [at 11.4 µM] | 
CCOCC(=O)Nc1cc(-c2cn3cccnc3n2)ccc1C | 24.8% | 
O=S(=O)(O)c1nc2ccccc2n1Cc1ccccc1 | -3.58% | 
O=c1nc(N2CCCCCC2)nc(N2CCCCCC2)[nH]1 | -19.4% | 
COc1cc(Cl)c(C)cc1NC(=O)CNC(=O)Cn1cnc2ccccc2c1=O | 11.4% | 
COc1ccccc1C(c1nnnn1C(C)(C)C)N1CCCc2ccccc21 (centres undefined) |  | 10 µM (active)
CCN1CCN(c2nc3ccccc3nc2C(C#N)C(=O)OC2CCCCC2)CC1 (centres undefined) |  | 10 µM (active)
O=C(O)CC[P+](c1ccccc1)(c1ccccc1)c1ccccc1 | 9.68% [at 11.4 µM] | 
COc1ccc(O[C@H]2C=C[C@@H](c3ccccc3)O[C@H]2COC(=O)CC/C(C)=N\O[C@@H](C)CN2CCCCc3nc(C)c(C)cc32)cc1 |  | 3.98 µM (active)
CCC/C=C(\CCC)C(NS(=O)(=O)c1ccccc1)c1ccc(C(F)(F)F)cc1 (centres undefined) |  | 6.31 µM (active)
Cc1cnc(CNc2nc(-c3ccoc3)nc3ccccc23)cn1 |  | 12.6 µM (active)
